# The campaign covered roughly 300,000 compounds. About 37,000 (12%) were called active. Only a selection was taken, and actives are over-represented in it overall. A number with no mark means an inactive call. Cut-off read from the data, not from the text of the source: active = max response mostly above about 13% (no sharp cut-off); inactive = mostly below about 14%.
# Experiment: Cycloheximide Counterscreen for Small Molecule Inhibitors of Shiga Toxin; note: read at 38.3 µM for the half of the compounds with a filed dose; 0% is about no effect
# Settings: cell reporter, cycloheximide protein synthesis inhibition counterscreen; active compounds read high
row,SMILES,max response
1,CCOC(=O)C1=C(CSc2nnnn2C)N(C)C(=O)NC1c1ccccc1 (centres undefined),-4.86%
2,NC(=O)Cn1cc(/C=N\NS(=O)(=O)c2ccccc2)c2ccccc21,-1.04%
3,CCNc1nc(Oc2ccc(C(=O)OC)cc2)nc(N2CCOCC2)n1,-3.34%
4,CC(CCn1cccn1)NC(=O)CCc1nnc(CCc2ccccc2)o1 (centres undefined),5.1%
5,Cc1ccnc(NC(=O)Cn2ccc([N+](=O)[O-])n2)c1,-1.7%
6,Cc1ccc(Cl)cc1NC(=O)COC(=O)CC(C)(C)C,-0.256%
7,COc1ccc(NS(=O)(=O)c2cc3c(cc2C)N(C(C)=O)CCO3)cc1,-2.57%
8,Clc1ccc(COn2c(-c3ccc(Cl)cc3Cl)nc3ncccc32)cc1,-3.82%
9,Cc1c(C(=O)N2CCCc3ccccc32)sc2nc(-c3ccccc3)cn12,7.76% (active)
10,O=C(CSc1ccc(-c2cccs2)nn1)Nc1ccccc1F,16.1%
11,Fc1cc(F)c2nc(N3CCOCC3)sc2c1,36.9% (active)
12,CC(C)(C)c1ccc(/C=C/C(=O)NCCCn2ccnc2)cc1,-3.02%
13,N#Cc1cccc(NC(=O)COC(=O)c2ccccc2C(=O)c2ccc(Cl)c([N+](=O)[O-])c2)c1,3.74%
14,COc1ccc(C2CC(c3ccccc3)=NN2C(=O)CSc2nccc(=O)[nH]2)cc1 (centres undefined),40% (active)
15,O=C(Nc1cccc2cccnc12)c1cccc(N2C(=O)CCC2=O)c1,-3.63%
16,Oc1cccc2ccc(/C=C/c3ccc(Br)s3)nc12,56.7% (active)
17,CC(C)(C)c1ccc(OC2=CS(=O)(=O)c3ccccc32)cc1,81.1% (active)
18,Cc1ccccc1NC(=S)NC(=O)Cc1ccc(Cl)cc1,-2.71%
19,Cc1ccc(C(=O)NN(CCC#N)C2=NS(=O)(=O)c3ccccc32)cc1,0.601%
20,O=C(c1ccc(F)cc1)c1c[nH]c(C(=O)NCc2cccnc2)c1,0.811%
21,Cc1nc(C)c(C(=O)Nc2cccc(C)c2C)o1,-2.15%
22,Cc1cc(O)c(C2(O)C(=O)Nc3ccccc32)cc1C (centres undefined),-3.78%
23,O=C(NCCCN1CCOCC1)C1CCCN(S(=O)(=O)N2CCCCC2)C1 (centres undefined),7.19%
24,COc1cc(Cl)c(C)cc1NC(=O)COC(=O)c1cc(SC)ccc1Cl,-1.86%
25,Cc1ccc(NC(=S)N(CCN2CCCCC2)Cc2ccco2)cc1C,6.6%
26,O=C(Nc1ccc2oc(-c3ccc4ccccc4c3)nc2c1)c1cccs1,42.5% (active)
27,COc1ccc(C(C)C)cc1S(=O)(=O)Nc1ncn[nH]1,-4.29%
28,CC(c1ccco1)N(C(=O)Nc1ccccc1)C1CCCCC1 (centres undefined),14.3% (active)
29,CCNS(=O)(=O)c1ccc(CCC(=O)N2CCN(c3cc(Cl)ccc3C)CC2)cc1,-1.74%

# — PubChem BioAssay AID2314 (National Center for Advancing Translational Sciences (NCATS), 2010)
